Each sequence was assayed against ACCN2 (assay: pooled miR-30 sensor sort-seq; sequence = guide strand). Details: shRNA.

Sequence | sensor-assay potency score (higher = more potent)
TTGGCTAAAGCGGAACTCGTTG | -0.0624
TGAACGTGTAGCACTTTCCATA | -0.947
TGAACTTATAGGTATCAGGATG | -1.02
TTTGTCCTGCAGTATCTCCAGC | -1.1
TCGTTGAGGTTGCACAGCGTGA | -1.57
TAGCACTTTCCATAGCGTGTGA | -0.16
TGTAGCACTTTCCATAGCGTGT | -0.609
TAGTACTGCACACGCTCCGTGC | -0.962
TCGGTCGTAGAACTCACGCATG | -0.983
TTTGTTGAACTTCTTGGCCAGG | -0.861
TTTTCCTCGTCGGCACAGCTTG | -1.19
TTCAATGGTCTCATAGTTGAGG | -0.393

These sequences were tested against ACCN3 in the same assay as above. Details: shRNA.

Sequence | sensor-assay potency score (higher = more potent)
TAGCACTTTCCCATCCGGGTGA | 0.401
TTTCTCGCTCATCCAGGGCAGT | -1.12
TAGTAGTGGTGAGCAGCTCTGC | -0.938
TTCGGCAGCCGCACTTCCGAGC | -1.09
TTGTCTCGGAACACCTCACAGA | -0.903
TGTAGCACTTTCCCATCCGGGT | -0.708
TATCCCAGGACCTTGTCTCGGA | -0.411
TAAATGTGTAGCACTTTCCCAT | -0.325
TTGCACAGGGTGACAGCCGGGA | -0.486
TGTAGTAGCGCACCCTCTCAGC | -1.06

The sequences below were run against ACOT1 in the same assay as above. Details: shRNA.

Sequence | sensor-assay potency score (higher = more potent)
AACATGTCCACAATGCCAGGAA | -0.319
TAGCGCTCGTGCCGCACCCGGC | -1.32
TTTTACCTCAGGATGACTGAGC | -0.46
AGTTGTGGTCATCCTGACCTAC | -1.25
TGAGCAAGTAGTTCACAGCTTC | -0.12
TACCTCAGGATGACTGAGCAAG | -0.802
ATCTTTGGTCACCTTGATGCGA | -0.779
AGCTCTTCTGGTCAGGTCCTTC | -1.49
TTGTAGCGTAAGGTTCCCCCAA | -1.03
TTCATAGTTATAGTAAGCCAGA | -1.24
ATTCGCACCGGTTCGTCCCAGC | -0.912
TCGCACGTCGCGCTTCACCAGC | -1.56

These sequences were tested against ACOT6 in the same assay as above. Details: shRNA.

Sequence | sensor-assay potency score (higher = more potent)
TTCTGGGTAACAGATTATCTGG | -1.27
TAATGTAGAGGAGCTACTGTGT | 0.0472
TTGATAAGTACAGTGGCTGTGA | 0.402
TTACTTTTCCTAGATCATCGAC | -0.0892
TTTCCCATGAGCTTGTAGCCTT | -0.268
TTTAGGAATAATCATATCCTTG | -0.802

Reference: the OligoGym collection
